Consider 5 compounds from PubChem BioAssay.

The source made the active and inactive calls.

A short description of assay [1]: small molecules captured by biotinylated probe aFSTL3 – biochemical, small-molecule microarray, fluorescence 635/667, stem cell growth factor project, primary screen (AID 1064).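 Further: measures binding of the biotinylated anti-FSTL3 antibody to printed compounds.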 As to conditions: higher = more signal.
The nature of assay [2]: binders from COS7 lysate, DM2A8 probe, primary screen, torsin A project, cell lysate, small-molecule microarray, fluorescence 635/667 (AID 1065). As to conditions: higher = more signal, COS7 lysate expressing mutant human TOR1A.
A short description of assay [3]: small molecules captured by biotinylated probe aFGF2 – biochemical, small-molecule microarray, fluorescence 635/667, stem cell growth factor project, primary screen (AID 1067).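 Further: measures binding of biotinylated aFGF2 protein to printed compounds on slides; z-score merges feature fluorescence and signal-to-noise across triplicate slides.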 As to conditions: higher = more signal.
A short description of assay [4]: small molecules captured by biotinylated probe aFGF10 – biochemical, small-molecule microarray, fluorescence 635/667, stem cell growth factor project, primary screen (AID 1071).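 Further: score merges 667 nm spot intensity and signal to noise from triplicate slides.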 The note with it: higher = more signal.
In assay [5] the target is Neurogenic locus notch homolog protein 2 (Homo sapiens) (UniProt Q04721). The assay is described as follows: small molecules binding Notch2 protein – biochemical, small-molecule microarray, 635 nm fluorescence, stem cell growth factors, primary screen (AID 1073). The note with it: higher = more signal.
Sequence of Neurogenic locus notch homolog protein 2 (Homo sapiens) (Q04721 whole entry, looked up, canonical isoform): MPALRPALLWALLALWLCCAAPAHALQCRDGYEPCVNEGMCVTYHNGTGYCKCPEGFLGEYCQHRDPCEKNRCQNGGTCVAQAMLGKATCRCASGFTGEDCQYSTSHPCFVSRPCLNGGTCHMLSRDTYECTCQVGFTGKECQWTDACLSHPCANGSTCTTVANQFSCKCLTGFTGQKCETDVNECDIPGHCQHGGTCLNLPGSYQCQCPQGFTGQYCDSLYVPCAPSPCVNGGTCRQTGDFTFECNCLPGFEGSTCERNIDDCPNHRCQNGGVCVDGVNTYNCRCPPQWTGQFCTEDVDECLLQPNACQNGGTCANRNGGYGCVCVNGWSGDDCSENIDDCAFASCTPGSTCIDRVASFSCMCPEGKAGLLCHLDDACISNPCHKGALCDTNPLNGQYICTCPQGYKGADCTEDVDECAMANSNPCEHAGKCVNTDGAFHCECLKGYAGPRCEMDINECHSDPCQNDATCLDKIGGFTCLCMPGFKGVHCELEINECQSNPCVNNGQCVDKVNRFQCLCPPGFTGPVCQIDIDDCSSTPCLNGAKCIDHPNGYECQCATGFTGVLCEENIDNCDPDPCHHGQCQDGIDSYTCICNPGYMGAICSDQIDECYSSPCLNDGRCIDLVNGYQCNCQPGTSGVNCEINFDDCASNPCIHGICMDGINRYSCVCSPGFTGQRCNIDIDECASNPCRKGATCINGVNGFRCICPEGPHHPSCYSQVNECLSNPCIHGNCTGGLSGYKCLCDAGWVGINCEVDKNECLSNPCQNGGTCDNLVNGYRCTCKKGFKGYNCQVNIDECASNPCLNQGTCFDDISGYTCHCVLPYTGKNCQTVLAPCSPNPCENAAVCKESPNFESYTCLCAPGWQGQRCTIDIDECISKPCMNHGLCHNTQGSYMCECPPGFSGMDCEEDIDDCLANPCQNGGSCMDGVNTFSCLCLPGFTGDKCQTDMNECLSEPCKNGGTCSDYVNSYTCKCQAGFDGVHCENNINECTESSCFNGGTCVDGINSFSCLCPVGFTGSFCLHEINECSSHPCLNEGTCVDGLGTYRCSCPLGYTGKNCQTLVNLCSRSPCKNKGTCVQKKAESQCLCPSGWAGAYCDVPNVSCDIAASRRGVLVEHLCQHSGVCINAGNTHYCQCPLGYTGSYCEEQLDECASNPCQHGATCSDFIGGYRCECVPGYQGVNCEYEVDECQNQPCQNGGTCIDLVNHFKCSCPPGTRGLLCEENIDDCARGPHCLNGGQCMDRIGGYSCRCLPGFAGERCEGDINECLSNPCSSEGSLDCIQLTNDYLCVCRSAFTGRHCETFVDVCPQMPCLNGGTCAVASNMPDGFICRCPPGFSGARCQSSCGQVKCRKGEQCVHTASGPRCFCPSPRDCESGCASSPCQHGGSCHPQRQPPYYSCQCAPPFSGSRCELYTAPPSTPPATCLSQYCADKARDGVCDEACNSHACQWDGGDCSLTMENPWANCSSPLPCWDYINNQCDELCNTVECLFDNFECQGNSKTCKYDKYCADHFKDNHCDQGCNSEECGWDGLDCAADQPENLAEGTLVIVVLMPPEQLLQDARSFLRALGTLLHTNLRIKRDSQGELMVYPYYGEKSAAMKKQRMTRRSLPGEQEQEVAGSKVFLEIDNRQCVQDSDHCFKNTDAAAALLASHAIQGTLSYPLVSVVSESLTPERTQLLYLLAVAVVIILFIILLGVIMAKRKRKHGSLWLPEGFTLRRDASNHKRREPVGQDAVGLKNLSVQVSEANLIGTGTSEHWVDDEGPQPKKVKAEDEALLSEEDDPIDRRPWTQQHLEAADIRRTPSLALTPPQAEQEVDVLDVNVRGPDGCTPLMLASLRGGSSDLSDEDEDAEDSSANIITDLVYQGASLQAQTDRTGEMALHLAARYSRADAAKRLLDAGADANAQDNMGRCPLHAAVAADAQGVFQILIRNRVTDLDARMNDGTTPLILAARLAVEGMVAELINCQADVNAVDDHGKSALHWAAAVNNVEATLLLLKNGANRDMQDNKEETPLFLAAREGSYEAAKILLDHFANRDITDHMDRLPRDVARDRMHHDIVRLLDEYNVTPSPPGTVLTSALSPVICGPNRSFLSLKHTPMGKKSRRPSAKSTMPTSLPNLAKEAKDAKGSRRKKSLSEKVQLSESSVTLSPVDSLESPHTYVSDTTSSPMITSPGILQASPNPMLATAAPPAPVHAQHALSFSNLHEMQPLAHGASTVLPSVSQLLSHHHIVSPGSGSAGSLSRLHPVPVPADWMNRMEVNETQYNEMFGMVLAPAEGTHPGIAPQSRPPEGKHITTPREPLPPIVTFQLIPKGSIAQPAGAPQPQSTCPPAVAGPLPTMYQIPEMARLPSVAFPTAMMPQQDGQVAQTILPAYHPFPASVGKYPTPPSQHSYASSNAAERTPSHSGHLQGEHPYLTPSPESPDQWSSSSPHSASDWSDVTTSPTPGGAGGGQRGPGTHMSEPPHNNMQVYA
Assay [6] has as its target Pro-neuregulin-1, membrane-bound isoform (Homo sapiens) (UniProt Q02297). Description: small molecules binding neuregulin-1 protein – biochemical, small-molecule microarray, fluorescence 635/667, psychiatric disease protein project, primary screen (AID 1075).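 Further: score combines 667 nm spot fluorescence with signal to noise.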 As to conditions: NRG1 binding, 635 nm fluorescence, higher = more signal.
Assay [7] deals with Neuregulin-1 EGF-like domain. Description: small molecules binding NRG1 EGF domain – biochemical, small-molecule microarray, 635 nm fluorescence, primary screen (AID 1081).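 Further: binding of the protein to compounds printed on small-molecule microarray slides.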 As to conditions: higher = more signal.
Assay [8] can be described thus: FRG1 expression reporter modulators in myotubes – cell-based, C2C12 myotubes, firefly/Renilla luciferase, luminescence, FRG1 inhibition for FSHD, primary screen (AID 1084). The note with it: FRG1 promoter luciferase, higher = more signal, called active from +8 up or from −8 down.
Assay [9] can be described thus: small molecules captured by biotinylated probe aFST – biochemical, small-molecule microarray, fluorescence 635/667, stem cell growth factor project, primary screen (AID 1086).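 Further: score merges 667 nm fluorescence with signal-to-noise of each printed compound spot.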 As to conditions: higher = more signal.
Assay [10] in a line: binders of probe aHhip on microarray, primary screen, stem cell growth factor project, biochemical, small-molecule microarray, fluorescence 635/667 (AID 1087).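 Further: score merges spot fluorescence at 667nm with spot signal to noise ratio.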 The note with it: higher = more signal.
Assay [11] deals with PRMT1 (protein arginine N-methyltransferase 1). The assay is described as follows: small molecules binding arginine methyltransferase PRMT1 – biochemical, small-molecule microarray, 635 nm fluorescence, primary screen (AID 1088).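 Further: binding of Prmt1 protein to compounds spotted on small-molecule microarray slides.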 The note with it: higher = more signal.
Assay [12] can be described thus: growth effects on S. cerevisiae YJM789 – YJM789 clinical isolate, OD600, 24 h, basal, primary screen (AID 1089).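 Further: growth of clinical yeast isolate S. cerevisiae YJM 789 seeded 1000 cells per well; test concentration not given here.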 As to conditions: higher = more signal, called active from +8 up or from −8 down.
A short description of assay [13]: S. pombe growth modifiers, basal conditions – strain 972, OD600, 24 h, no modulator, primary screen (AID 1090).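 Further: basal condition with compound alone and no growth modifier present; test concentration not given here.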 The note with it: S. pombe 972 growth, higher = more signal, called active from +8 up or from −8 down.
Assay [14] can be described thus: budding yeast growth modifiers under rapamycin – strain BY4716, OD600, 96 h, primary screen (AID 1091). Further: test concentration not given here. The note with it: S. cerevisiae BY4716 + rapamycin, higher = more signal, called active from +8 up or from −8 down.
For assay [15], the target named is Torsin-1A-interacting protein 2 (Homo sapiens) (UniProt Q8NFQ8). Description: small molecules binding lysate-expressed LULL1 – cell lysate, human LULL1 lysate, 635/667 nm fluorescence, primary screen (AID 1092).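 Further: probe is lysate of COS7 cells overexpressing human LULL1; score merges per-feature 667 nm fluorescence with signal-to-noise.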 As to conditions: small-molecule microarray, hLULL1 lysate binding, 635 nm fluorescence; higher = more signal.
Sequence of Torsin-1A-interacting protein 2 (Homo sapiens) (Q8NFQ8 whole entry, looked up): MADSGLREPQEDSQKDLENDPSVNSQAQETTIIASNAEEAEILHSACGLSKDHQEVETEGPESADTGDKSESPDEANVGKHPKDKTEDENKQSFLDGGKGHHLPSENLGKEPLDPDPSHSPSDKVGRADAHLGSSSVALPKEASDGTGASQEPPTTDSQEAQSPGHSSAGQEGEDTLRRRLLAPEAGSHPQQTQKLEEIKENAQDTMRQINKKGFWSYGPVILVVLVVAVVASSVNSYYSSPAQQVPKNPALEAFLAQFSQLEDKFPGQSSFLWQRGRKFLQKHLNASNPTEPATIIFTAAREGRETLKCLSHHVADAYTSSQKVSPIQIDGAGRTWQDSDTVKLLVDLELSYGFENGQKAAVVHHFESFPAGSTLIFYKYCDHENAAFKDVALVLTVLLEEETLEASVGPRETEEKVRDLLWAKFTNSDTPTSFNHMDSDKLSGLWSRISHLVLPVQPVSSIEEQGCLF
Assay [16] in a line: optical density change of DRC41 E. coli – strain DRC41, OD650, 24 h, E. coli filamentation project, primary screen (AID 1093).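 Further: MC1000 strain lacking acrAB efflux and sulA so SOS filamentation is blocked; test concentration not given here.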 The note with it: E. coli DRC41 growth, higher = more signal, called active from +8 up or from −8 down.
The nature of assay [17]: probe aLefty2 binding to arrayed compounds – biochemical, biotinylated probe, 635/667 nm fluorescence, primary screen (AID 1094).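 Further: score merges spot fluorescence near 667 nm with spot signal-to-noise ratio.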 As to conditions: small-molecule microarray, higher = more signal.
The test system of assay [18] is Noggin (protein binding on small-molecule microarray). Description: small molecules binding Noggin protein – biochemical, 635/667 nm fluorescence, primary screen (AID 1095).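 Further: score merges 667 nm feature fluorescence with signal to noise over triplicate slides.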 As to conditions: 635 nm fluorescence, higher = more signal.
Assay [19] addresses Neurogenic locus notch homolog protein 3 (Homo sapiens) (UniProt Q9UM47). Description: small molecules binding NOTCH3 protein – biochemical, 635/667 nm fluorescence, primary screen (AID 1096). As to conditions: small-molecule microarray, 635 nm fluorescence, higher = more signal.
Assay [20] can be described thus: probe aEGFR binding to arrayed compounds – biochemical, biotinylated probe, 635/667 nm fluorescence, primary screen (AID 1097).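 Further: probe is a biotinylated anti-EGFR antibody binding compounds printed on slides; score combines fluorescence near 667 nm and signal to noise of each spot.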 The note with it: small-molecule microarray, higher = more signal.

Sequence of Pro-neuregulin-1, membrane-bound isoform (Homo sapiens) (Q02297 whole entry, looked up, the tested form may be a part, canonical isoform): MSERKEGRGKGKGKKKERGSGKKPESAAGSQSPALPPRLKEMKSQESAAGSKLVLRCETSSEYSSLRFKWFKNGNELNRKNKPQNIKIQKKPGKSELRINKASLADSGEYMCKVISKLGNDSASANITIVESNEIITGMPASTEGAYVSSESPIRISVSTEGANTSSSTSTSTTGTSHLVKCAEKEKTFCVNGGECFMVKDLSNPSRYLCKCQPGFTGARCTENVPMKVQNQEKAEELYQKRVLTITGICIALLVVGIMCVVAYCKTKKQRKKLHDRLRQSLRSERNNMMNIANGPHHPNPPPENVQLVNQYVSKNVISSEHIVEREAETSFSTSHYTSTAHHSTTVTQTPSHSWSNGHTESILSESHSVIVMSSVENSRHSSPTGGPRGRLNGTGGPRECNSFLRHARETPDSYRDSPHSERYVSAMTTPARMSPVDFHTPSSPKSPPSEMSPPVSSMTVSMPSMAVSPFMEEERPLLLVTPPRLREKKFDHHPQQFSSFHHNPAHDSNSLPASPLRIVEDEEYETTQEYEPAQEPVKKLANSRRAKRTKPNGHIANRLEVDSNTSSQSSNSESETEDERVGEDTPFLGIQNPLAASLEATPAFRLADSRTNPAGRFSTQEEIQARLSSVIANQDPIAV

For `COc1ccc([Si](C)(C)[C@H]2[C@H](CCO)O[C@@]3(C(=O)N(Cc4ccccc4)c4ccc(N(C=O)c5ccccc5)cc43)[C@@H]2C)cc1`, the composite z-score in [1] is -0.317; in assay [2] it was 0.242; in assay [3] it was -0.103; in assay [4], 0.199; in [5], 0.697; in assay [6] it was 0.929. Further, the composite z-score in assay [7] is 0.818; in assay [9] it was 0.643; in [10], -0.0994; in [11], 1.57; in assay [15] it was 1.65; in [17] it was -0.182. The results for the composite z-score in assay [18], in [19] and in [20] were 0.513, 1.09 and -0.0121, respectively. For the same compound, the z-score in [8] is -0.919 (inactive); in assay [12], -0.347 (inactive); in [13], 1.08 (inactive); in assay [14], 20.3 (active); in assay [16], 0.773 (inactive).
As to `COC(=O)[C@@]1(Cc2ccc(F)cc2)[C@H]2c3cc(C(=O)N(C)C)n(CCO)c3C[C@H]2CN1C(=O)c1ccccc1`, the composite z-score is 0.135 in [1]; -0.311 in assay [2]; 0.169 in [3]; 0.429 in assay [4]; 1.5 in assay [5]; 2.16 in assay [6]. Moreover, the composite z-score was determined as 1.06 in assay [7]; 0.433 in assay [9]; 0.218 in assay [10]; 0.0788 in assay [11]; 2.89 in assay [15]; 0.0423 in assay [17]. In addition, the composite z-score in assay [18] was -0.515; in assay [19] it was -0.562; in [20], -0.0271. Moreover, the z-score was -1.11 (inactive) in [8]; -1.48 (inactive) in [12]; 0.766 (inactive) in assay [13]; -0.618 (inactive) in assay [14]; -0.28 (inactive) in assay [16].
As to `COC(=O)[C@@]1(Cc2ccc(OC)cc2)[C@@H]2[C@@H](CC(=O)[C@H]2CC(=O)C(=O)N2CCCC2)CN1C(=O)c1ccccc1`, the composite z-score amounted to 2.42 in assay [1]; 0.296 in [2]; 0.926 in assay [3]; 0.884 in assay [4]; 1.69 in assay [5]; 1.94 in assay [6]. Also, the composite z-score in [7] is 1.24; in assay [9], 2.67; in assay [10], 2.65; in assay [11], 0.281; in assay [15], 2.6; in assay [17], 1.76. Further, the composite z-score in assay [18] stood at 0.156; in assay [19], 1.09; in assay [20] it was 1.26. In addition, the z-score was 1.31 (inactive) in assay [8]; -0.347 (inactive) in [12]; 0.304 (inactive) in assay [13]; -0.0364 (inactive) in assay [14]; -0.455 (inactive) in assay [16].
Take `COc1ccc(CCNC(=O)[C@@]2(Sc3ccc(C)cc3)CC(=O)N(Cc3cc(C(F)(F)F)cc(C(F)(F)F)c3)[C@@H]2c2ccc(CO)cc2)cc1`: the composite z-score in assay [1] was 0.575; in assay [2], -0.748; in assay [3], -0.188; in assay [4], -0.498; in [5], -1.79; in assay [6], -0.854. The composite z-score in assay [7] was -0.637; in assay [9], -0.498; in [10] it was 0.132; in assay [11] it was -0.772; in assay [15] it was 0.92; in assay [17], 0.344. The composite z-score in assay [18] was -1.69; in assay [19], -1.26; in assay [20] it was -0.213. Moreover, the z-score is 0.522 (inactive) in assay [8]; -1.11 (inactive) in assay [12]; -0.912 (inactive) in assay [13]; -0.683 (inactive) in assay [14]; -0.466 (inactive) in assay [16].
With `CCCCC(O)C1C=CC2C(=O)NC(=O)C2N1Nc1ccccn1` (stereo not given), the composite z-score was -0.197 in assay [1]; -0.0611 in assay [2]; -0.0691 in [3]; 0.329 in assay [4]; 0.949 in [5]; 0.699 in assay [6]. For the same compound, the composite z-score is 0.683 in [7]; 0.0344 in [9]; -0.128 in assay [10]; -0.357 in [11]; 0.0273 in assay [15]; -0.0825 in assay [17]. The composite z-score in assay [18] is -0.0426; in assay [19] it was -0.421; in assay [20], -0.067. Further, the z-score is 0.86 (inactive) in [8]; 0.374 (inactive) in [12]; 0.667 (inactive) in assay [13]; 0.0569 (inactive) in assay [14]; -1.73 (inactive) in [16].
